Binding signal data for one sequence are collected here from article PMC7862700, “An all-to-all approach to the identification of sequence-specific readers for epigenetic DNA modifications on cytosine”.

What all share (assay): DAPPL (digital affinity profiling via proximity ligation, sequencing); 10 mM Tris-HCl pH 7.5, 50 mM NaCl, 1 mM DTT, 4% glycerol, room temperature, 30 min; GST-TFs on glutathione beads, 16-mer random dsDNA library, 0.1% formaldehyde crosslink after washing; high values mean tight binding
Holding throughout (conditions): protein: recombinant; tags: N-terminal GST; dsDNA, one strand shown

In one assay the target is T1, ELK1 (Homo sapiens, UniProt P19419 1-428).
T1 sequence: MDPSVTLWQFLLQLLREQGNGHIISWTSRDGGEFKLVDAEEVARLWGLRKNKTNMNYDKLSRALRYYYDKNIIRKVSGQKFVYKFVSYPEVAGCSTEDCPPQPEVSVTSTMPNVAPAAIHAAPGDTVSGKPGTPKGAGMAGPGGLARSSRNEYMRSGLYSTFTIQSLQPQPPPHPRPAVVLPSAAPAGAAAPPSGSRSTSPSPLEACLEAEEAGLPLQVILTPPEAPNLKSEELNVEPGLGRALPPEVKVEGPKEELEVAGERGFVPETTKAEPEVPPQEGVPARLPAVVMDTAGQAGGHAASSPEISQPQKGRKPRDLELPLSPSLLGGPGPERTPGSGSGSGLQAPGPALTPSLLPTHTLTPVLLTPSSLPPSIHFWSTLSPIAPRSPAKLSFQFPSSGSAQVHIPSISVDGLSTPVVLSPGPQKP
Summed up:
(§1)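 GST fusions of human transcription factors were expressed in yeast and captured with glutathione beads. Once given DNA barcodes and pooled alongside a tag-only sample, they were incubated for 30 min at room temperature with 200 nmole of a random double-stranded 16-mer DNA library in Tris/NaCl/DTT/glycerol buffer, then washed, crosslinked (0.1% formaldehyde), proximity-ligated, PCR-amplified and sequenced on an Illumina NextSeq500. The binding signal of each hexamer is its read frequency for a factor divided by its frequency for the tag-only sample.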

The target of a further assay is T2, GABPA (Homo sapiens, UniProt Q06546 1-454).
T2 sequence: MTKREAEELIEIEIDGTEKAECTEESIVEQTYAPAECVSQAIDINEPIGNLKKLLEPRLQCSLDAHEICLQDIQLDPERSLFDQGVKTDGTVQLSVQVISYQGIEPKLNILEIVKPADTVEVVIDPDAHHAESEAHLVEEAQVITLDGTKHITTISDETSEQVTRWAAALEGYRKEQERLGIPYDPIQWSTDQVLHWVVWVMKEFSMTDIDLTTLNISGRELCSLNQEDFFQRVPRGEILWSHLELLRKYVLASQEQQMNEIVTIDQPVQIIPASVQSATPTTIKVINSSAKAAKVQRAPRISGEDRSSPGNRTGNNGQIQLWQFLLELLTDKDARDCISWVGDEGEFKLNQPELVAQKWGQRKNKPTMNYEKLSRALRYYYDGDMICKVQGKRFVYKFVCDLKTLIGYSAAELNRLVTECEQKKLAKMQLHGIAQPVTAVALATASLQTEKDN
Summed up: as §1

The target in a further assay is T3, ERG (Homo sapiens, UniProt P11308 1-479).
T3 sequence: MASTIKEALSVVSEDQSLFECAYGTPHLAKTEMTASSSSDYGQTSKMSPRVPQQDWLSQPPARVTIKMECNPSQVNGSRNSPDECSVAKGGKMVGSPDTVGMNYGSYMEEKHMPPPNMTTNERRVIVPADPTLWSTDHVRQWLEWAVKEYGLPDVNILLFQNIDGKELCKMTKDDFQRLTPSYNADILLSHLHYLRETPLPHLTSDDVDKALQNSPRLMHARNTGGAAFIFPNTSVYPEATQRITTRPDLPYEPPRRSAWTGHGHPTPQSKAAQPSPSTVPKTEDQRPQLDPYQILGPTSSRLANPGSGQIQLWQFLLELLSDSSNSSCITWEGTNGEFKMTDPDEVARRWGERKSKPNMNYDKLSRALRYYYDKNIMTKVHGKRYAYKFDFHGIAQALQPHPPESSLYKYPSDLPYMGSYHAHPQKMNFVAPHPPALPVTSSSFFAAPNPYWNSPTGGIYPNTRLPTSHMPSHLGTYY
A digest of the protocol: as §1

Another assay concerns the target ELF1 (Homo sapiens, UniProt P32519 1-619). A digest of the protocol:
as §1

The target of the next assay is T4, EHF (Homo sapiens, UniProt Q9NZC4 1-300).
T4 sequence: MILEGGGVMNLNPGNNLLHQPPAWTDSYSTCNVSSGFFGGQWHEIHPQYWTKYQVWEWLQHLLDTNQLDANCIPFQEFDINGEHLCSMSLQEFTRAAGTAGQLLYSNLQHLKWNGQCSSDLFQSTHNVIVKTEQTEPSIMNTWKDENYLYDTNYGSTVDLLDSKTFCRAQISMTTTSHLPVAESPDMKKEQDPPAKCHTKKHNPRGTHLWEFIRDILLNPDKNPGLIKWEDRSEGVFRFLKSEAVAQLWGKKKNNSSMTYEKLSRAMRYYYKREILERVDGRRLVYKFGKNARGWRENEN
A digest of the protocol: as §1

The next assay addresses SPIB (Homo sapiens, UniProt Q01892 1-262). A digest of the protocol: as §1
In another assay the target is T5, FEV (Homo sapiens, UniProt Q99581 1-238).
T5 sequence: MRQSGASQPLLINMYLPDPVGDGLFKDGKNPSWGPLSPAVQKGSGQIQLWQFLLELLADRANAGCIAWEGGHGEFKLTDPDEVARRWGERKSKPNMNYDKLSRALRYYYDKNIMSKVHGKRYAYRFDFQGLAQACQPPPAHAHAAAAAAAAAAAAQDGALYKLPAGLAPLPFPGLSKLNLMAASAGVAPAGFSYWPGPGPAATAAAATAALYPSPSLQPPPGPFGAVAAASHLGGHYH
A digest of the protocol:
as §1

The target in a further assay is ETV5 (Homo sapiens, UniProt P41161 1-510). A digest of the protocol:
as §1

In another assay the target is ELF4 (Homo sapiens, UniProt Q99607 1-663). A digest of the protocol: as §1
ELF4, sequence (Q99607 whole entry): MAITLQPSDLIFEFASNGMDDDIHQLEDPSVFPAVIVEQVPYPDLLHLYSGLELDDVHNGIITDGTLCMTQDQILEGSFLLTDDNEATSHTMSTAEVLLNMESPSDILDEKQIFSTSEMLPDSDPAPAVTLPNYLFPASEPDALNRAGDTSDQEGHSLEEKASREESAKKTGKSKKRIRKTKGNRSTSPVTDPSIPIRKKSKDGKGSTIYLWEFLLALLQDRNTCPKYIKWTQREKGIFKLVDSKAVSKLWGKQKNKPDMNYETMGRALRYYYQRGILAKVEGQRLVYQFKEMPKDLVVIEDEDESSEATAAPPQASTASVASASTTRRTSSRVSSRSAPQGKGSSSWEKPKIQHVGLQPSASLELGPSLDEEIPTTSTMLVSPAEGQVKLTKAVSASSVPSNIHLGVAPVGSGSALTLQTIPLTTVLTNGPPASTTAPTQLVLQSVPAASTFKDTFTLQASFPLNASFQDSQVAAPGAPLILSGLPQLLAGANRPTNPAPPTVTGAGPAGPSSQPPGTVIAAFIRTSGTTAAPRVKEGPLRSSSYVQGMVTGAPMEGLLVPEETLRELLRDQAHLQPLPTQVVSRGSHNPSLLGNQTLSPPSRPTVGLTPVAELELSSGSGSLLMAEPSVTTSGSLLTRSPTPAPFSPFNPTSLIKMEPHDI
Another assay concerns the target T6, ELK4 (Homo sapiens, UniProt P28324-2 1-405).
T6 sequence: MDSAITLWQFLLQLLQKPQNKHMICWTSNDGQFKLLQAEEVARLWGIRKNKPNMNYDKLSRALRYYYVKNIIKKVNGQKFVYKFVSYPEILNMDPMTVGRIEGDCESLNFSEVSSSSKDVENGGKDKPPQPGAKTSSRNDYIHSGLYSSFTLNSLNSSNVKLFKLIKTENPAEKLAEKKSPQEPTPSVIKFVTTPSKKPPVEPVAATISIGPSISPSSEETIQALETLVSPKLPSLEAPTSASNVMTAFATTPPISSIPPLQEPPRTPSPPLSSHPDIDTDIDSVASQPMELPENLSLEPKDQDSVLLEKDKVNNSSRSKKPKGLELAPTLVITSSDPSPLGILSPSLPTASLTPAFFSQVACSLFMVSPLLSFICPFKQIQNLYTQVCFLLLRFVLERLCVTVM
A digest of the protocol:
as §1

In another assay the target is T7, ETV2 (Homo sapiens, UniProt O00321 1-342).
T7 sequence: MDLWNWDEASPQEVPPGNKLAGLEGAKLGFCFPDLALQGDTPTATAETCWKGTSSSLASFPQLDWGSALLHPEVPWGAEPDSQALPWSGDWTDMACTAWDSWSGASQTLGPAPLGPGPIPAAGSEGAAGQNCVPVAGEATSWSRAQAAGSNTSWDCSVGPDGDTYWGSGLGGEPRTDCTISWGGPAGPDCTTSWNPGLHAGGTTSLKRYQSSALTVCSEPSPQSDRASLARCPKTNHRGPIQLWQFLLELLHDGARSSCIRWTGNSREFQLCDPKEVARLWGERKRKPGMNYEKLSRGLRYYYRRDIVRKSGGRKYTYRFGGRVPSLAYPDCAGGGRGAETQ
A digest of the protocol: as §1

For the next assay, the target named is T8, ELF3 (Homo sapiens, UniProt P78545 1-371).
T8 sequence: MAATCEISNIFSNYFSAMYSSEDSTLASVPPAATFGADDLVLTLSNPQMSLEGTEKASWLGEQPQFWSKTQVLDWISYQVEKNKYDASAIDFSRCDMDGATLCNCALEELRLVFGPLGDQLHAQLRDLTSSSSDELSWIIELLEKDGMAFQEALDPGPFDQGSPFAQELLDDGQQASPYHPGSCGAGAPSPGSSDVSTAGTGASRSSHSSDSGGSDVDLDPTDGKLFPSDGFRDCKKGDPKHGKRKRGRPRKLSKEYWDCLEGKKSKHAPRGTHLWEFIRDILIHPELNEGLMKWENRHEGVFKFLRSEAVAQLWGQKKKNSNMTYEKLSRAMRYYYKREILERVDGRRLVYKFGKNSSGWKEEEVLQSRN
A digest of the protocol: as §1

The next assay has as its target T9, ERF (Homo sapiens, UniProt P50548 1-548).
T9 sequence: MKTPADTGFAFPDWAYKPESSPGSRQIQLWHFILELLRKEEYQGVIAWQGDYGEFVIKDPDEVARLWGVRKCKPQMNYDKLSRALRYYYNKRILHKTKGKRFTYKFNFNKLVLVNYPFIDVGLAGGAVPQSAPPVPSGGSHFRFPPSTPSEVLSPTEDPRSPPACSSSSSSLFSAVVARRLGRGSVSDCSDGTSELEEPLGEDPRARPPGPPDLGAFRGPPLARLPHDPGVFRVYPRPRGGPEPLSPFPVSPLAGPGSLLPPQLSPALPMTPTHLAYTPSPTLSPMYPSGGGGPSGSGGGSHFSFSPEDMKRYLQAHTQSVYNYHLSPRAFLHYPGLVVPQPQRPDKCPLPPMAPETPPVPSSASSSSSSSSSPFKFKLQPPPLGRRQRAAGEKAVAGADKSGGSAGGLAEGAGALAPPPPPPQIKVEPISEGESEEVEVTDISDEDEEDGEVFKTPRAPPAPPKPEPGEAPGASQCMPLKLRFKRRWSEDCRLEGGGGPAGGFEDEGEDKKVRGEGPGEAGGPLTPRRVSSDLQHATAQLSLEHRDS
Summed up:
as §1

Another assay has as its target T10, ETV3L (Homo sapiens, UniProt Q6ZN32 1-361).
T10 sequence: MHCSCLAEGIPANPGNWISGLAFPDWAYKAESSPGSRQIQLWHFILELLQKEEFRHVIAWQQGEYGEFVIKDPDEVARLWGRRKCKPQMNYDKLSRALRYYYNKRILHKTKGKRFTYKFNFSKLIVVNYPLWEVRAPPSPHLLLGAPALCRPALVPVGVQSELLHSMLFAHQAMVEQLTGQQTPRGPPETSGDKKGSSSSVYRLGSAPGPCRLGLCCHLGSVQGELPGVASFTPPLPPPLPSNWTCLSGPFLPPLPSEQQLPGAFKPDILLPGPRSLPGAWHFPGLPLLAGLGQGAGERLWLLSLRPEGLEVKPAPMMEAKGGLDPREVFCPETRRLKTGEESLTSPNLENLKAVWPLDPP
Summed up:
as §1

For another assay, the target named is T11, ETS2 (Homo sapiens, UniProt P15036 1-469).
T11 sequence: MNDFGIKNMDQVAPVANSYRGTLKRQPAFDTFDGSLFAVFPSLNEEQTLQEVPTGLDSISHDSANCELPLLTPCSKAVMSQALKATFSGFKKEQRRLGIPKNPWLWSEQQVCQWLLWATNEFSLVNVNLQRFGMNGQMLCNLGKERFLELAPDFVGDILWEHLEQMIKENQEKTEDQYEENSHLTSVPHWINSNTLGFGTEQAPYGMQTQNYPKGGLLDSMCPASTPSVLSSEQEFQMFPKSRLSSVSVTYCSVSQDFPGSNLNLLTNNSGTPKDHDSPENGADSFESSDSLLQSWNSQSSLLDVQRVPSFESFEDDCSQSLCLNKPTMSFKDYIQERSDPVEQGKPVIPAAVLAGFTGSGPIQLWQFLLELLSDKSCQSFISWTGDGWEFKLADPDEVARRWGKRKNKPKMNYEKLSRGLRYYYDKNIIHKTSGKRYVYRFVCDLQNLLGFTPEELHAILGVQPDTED
Summed up:
as §1

The target of another assay is T12, SPDEF (Homo sapiens, UniProt O95238 1-335).
T12 sequence: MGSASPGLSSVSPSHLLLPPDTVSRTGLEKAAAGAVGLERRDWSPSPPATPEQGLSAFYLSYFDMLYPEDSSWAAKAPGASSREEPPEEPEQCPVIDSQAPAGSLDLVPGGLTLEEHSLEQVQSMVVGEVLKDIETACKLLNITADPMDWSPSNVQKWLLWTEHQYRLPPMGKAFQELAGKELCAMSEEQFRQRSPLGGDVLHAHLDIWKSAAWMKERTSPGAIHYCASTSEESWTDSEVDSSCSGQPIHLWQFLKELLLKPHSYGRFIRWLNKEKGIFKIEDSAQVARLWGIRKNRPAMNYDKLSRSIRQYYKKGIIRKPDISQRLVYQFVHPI
A digest of the protocol: as §1

Another assay has as its target ETV6 (Homo sapiens, UniProt P41212 1-452). A digest of the protocol: as §1

ELF1, sequence (P32519 whole entry): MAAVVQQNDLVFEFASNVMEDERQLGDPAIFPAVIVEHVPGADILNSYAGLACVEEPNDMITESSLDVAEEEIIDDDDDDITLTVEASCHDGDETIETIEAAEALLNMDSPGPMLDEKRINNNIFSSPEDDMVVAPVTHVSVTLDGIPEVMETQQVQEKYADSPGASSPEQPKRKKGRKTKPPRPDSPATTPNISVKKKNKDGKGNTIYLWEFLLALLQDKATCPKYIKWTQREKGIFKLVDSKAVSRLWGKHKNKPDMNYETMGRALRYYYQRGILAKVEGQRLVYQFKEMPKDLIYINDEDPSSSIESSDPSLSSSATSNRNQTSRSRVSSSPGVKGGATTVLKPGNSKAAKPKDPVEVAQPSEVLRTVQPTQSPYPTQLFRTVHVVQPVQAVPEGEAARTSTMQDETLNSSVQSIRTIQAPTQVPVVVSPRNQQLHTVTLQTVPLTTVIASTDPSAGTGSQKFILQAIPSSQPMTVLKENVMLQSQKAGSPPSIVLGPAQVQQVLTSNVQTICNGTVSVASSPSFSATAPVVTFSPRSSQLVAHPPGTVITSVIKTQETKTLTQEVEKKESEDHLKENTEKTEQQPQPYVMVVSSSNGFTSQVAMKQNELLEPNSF
ETV5, sequence (P41161 whole entry): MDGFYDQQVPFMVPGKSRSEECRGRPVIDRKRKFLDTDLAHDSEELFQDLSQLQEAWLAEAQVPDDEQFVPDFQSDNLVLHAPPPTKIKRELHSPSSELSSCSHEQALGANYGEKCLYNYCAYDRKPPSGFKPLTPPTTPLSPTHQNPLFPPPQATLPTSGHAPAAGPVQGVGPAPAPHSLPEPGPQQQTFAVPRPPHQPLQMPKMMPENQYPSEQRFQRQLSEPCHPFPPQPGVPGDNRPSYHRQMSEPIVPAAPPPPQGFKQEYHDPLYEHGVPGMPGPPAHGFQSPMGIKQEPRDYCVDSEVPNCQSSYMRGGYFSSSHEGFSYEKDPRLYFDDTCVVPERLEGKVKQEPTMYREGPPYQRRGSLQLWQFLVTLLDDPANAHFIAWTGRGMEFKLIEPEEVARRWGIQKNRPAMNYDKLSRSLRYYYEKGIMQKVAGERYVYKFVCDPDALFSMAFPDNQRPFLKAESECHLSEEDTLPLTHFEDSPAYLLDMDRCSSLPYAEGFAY
SPIB, sequence (Q01892 whole entry): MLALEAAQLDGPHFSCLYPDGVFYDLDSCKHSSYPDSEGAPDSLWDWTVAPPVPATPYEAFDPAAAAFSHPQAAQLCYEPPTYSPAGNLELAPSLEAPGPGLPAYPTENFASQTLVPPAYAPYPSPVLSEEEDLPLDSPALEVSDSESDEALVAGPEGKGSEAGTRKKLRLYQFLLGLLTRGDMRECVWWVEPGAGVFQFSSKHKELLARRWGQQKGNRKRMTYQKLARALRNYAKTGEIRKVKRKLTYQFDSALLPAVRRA
ETV6, sequence (P41212 whole entry): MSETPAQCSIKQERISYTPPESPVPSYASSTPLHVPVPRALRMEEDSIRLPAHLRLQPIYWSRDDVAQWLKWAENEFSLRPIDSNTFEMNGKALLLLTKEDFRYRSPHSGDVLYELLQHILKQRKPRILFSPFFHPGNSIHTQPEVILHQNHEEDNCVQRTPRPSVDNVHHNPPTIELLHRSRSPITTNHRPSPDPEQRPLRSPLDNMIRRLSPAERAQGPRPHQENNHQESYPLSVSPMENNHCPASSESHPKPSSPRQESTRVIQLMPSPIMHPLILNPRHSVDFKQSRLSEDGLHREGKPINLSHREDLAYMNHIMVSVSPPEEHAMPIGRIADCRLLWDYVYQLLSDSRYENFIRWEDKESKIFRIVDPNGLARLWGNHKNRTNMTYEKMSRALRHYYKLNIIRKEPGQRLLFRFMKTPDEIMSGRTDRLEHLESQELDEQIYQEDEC

As to GCCCAA, the binding signal in the assay with ELK1 was 1.08 fold enrichment (6-mer frequency, TF over GST control); in the assay with GABPA it was 1.14 fold enrichment (6-mer frequency, TF over GST control); with ERG, 1.06 fold enrichment (6-mer frequency, TF over GST control); in the assay with ELF1 it was 1.09 fold enrichment (6-mer frequency, TF over GST control); with EHF, 1 fold enrichment (6-mer frequency, TF over GST control); with SPIB, 1.06 fold enrichment (6-mer frequency, TF over GST control). The binding signal in the assay with FEV was 1.11 fold enrichment (6-mer frequency, TF over GST control); with ETV5, 1.1 fold enrichment (6-mer frequency, TF over GST control); in the assay with ELF4 it was 1.12 fold enrichment (6-mer frequency, TF over GST control); with ELK4, 1.07 fold enrichment (6-mer frequency, TF over GST control); with ETV2, 1.24 fold enrichment (6-mer frequency, TF over GST control); in the assay with ELF3, 1.05 fold enrichment (6-mer frequency, TF over GST control). In addition, the binding signal in the assay with ERF was 1.08 fold enrichment (6-mer frequency, TF over GST control); with ETV3L, 1.04 fold enrichment (6-mer frequency, TF over GST control); with ETS2, 1.09 fold enrichment (6-mer frequency, TF over GST control); with SPDEF, 1.08 fold enrichment (6-mer frequency, TF over GST control); with ETV6, 1.02 fold enrichment (6-mer frequency, TF over GST control).
